This test relates to MDA-MB-468. The test can be described thus: phospho-S6 immunofluorescence (DAPI-normalised), per-plate z-score; higher = higher phospho-S6 signal (less pathway suppression). The note with it: 24 h. The procedure:
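GPCR-targeted compound library (MedChemExpress HY-L006) tested on MDA-MB-468 PTEN-null TNBC cells in 384-well plates at 0.1, 1 or 10 uM, combined with vehicle, GDC0941 450 nM or lapatinib 1 uM, for 24 h. Phospho-S6 (S240/244) immunofluorescence normalised to DAPI and expressed as a per-plate z-score; values are the mean of biological triplicates.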

Where a name gives a salt, the structure may show the parent alone.

In the case of `OCC1OC(n2cnc3c(NC4CCCCC4)ncnc32)C(O)C1O` (stereo not given) [N6-Cyclohexyladenosine] (compound 10 µM), the “phospho-S6 immunofluorescence (z-score)” value by setting is: (co-treatment: GDC0941 450 nM) -0.37; (co-treatment: lapatinib 1 uM) 1.37; (co-treatment: vehicle) 0.6.

`CCN(CC)CC#CCOC(=O)C(O)(c1ccccc1)C1CCCCC1` (stereo not given) [Oxybutynin (chloride)] (compound 10 µM): the “phospho-S6 immunofluorescence (z-score)” value (co-treatment: GDC0941 450 nM) is 1.35, the “phospho-S6 immunofluorescence (z-score)” value (co-treatment: lapatinib 1 uM) stood at 0.51 and the “phospho-S6 immunofluorescence (z-score)” value (co-treatment: vehicle) was determined as 0.53.

`COc1cc2nc(N3CCN(C(=O)C4CCCO4)CC3)nc(N)c2cc1OC` (stereo not given) [Terazosin (hydrochloride dihydrate)] (compound 10 µM): the “phospho-S6 immunofluorescence (z-score)” value (co-treatment: GDC0941 450 nM) came out at 0.82, the “phospho-S6 immunofluorescence (z-score)” value (co-treatment: lapatinib 1 uM) was 0.9 and the “phospho-S6 immunofluorescence (z-score)” value (co-treatment: vehicle) was 0.87.

Consider `CN1CCC[C@@H]1CCO[C@](C)(c1ccccc1)c1ccc(Cl)cc1` [Clemastine (fumarate)] (compound 10 µM), for which the “phospho-S6 immunofluorescence (z-score)” value is, setting by setting: (co-treatment: GDC0941 450 nM) 0.73; (co-treatment: lapatinib 1 uM) -3.01; (co-treatment: vehicle) 1.46.

Consider `CC1(C)O[C@@H]2[C@@H](CO[C@@]3(COS(N)(=O)=O)OC(C)(C)O[C@@H]23)O1` [Topiramate] (compound 10 µM), for which the “phospho-S6 immunofluorescence (z-score)” value (co-treatment: GDC0941 450 nM) is -0.24, the “phospho-S6 immunofluorescence (z-score)” value (co-treatment: lapatinib 1 uM) came out at 0.19 and the “phospho-S6 immunofluorescence (z-score)” value (co-treatment: vehicle) was -0.31.

As to `CCOc1nc2cccc(C(=O)OC(C)OC(=O)OC3CCCCC3)c2n1Cc1ccc(-c2ccccc2-c2nn[nH]n2)cc1` (stereo not given) [Candesartan (Cilexetil)] (compound 10 µM), the “phospho-S6 immunofluorescence (z-score)” value was -1.58 (co-treatment: GDC0941 450 nM), 0.17 (co-treatment: lapatinib 1 uM) and -1.08 (co-treatment: vehicle).

Consider `Nc1nc(NCCc2ccc(O)cc2)nc2nc(-c3ccco3)nn12` (compound 10 µM), for which the “phospho-S6 immunofluorescence (z-score)” value is, setting by setting: (co-treatment: GDC0941 450 nM) -1.88; (co-treatment: lapatinib 1 uM) 0.67; (co-treatment: vehicle) 1.01.

Regarding `c1ccc2c(c1)N=C(N1CCNCC1)c1ccccc1N2` [DREADD agonist 21] (compound 10 µM), the “phospho-S6 immunofluorescence (z-score)” value was -0.11 (co-treatment: GDC0941 450 nM), -1.74 (co-treatment: lapatinib 1 uM) and -0.53 (co-treatment: vehicle).

On to `OCCN1CCN(CCCN2c3ccccc3Sc3ccc(C(F)(F)F)cc32)CC1` [Fluphenazine (dihydrochloride)] (compound 10 µM), for which the “phospho-S6 immunofluorescence (z-score)” value reads like this: (co-treatment: GDC0941 450 nM) -3.94; (co-treatment: lapatinib 1 uM) -6.77; (co-treatment: vehicle) -2.87.

Regarding `CCN(CCCCOC(=O)c1ccc(OC)c(OC)c1)C(C)Cc1ccc(OC)cc1` (stereo not given) [Mebeverine (hydrochloride)] (compound 10 µM), the “phospho-S6 immunofluorescence (z-score)” value runs as follows: (co-treatment: GDC0941 450 nM) 0.43; (co-treatment: lapatinib 1 uM) 0.05; (co-treatment: vehicle) -0.85.

For the compound `CNc1nc(NCc2ccc(NS(C)(=O)=O)cc2Cl)cc(-c2ccccn2)n1` (compound 10 µM), the “phospho-S6 immunofluorescence (z-score)” value reads like this: (co-treatment: GDC0941 450 nM) -3.45; (co-treatment: lapatinib 1 uM) -5.07; (co-treatment: vehicle) -4.83.

Consider `CN1CCN(CCc2ccc(Cl)c(Cl)c2)CC1` [BD1063 (dhydrochloride)] (compound 10 µM), for which the “phospho-S6 immunofluorescence (z-score)” value runs as follows: (co-treatment: GDC0941 450 nM) 0.51; (co-treatment: lapatinib 1 uM) -1.56; (co-treatment: vehicle) -0.49.

On to `O=C(N[C@H]1CCN(C(=O)c2cc(C(F)(F)F)cc(C(F)(F)F)c2)[C@H](Cc2ccc(Cl)cc2)C1)c1ccnc2ccccc12` (compound 10 µM), for which the “phospho-S6 immunofluorescence (z-score)” value was -1.97 (co-treatment: GDC0941 450 nM), -1.9 (co-treatment: lapatinib 1 uM) and -1.44 (co-treatment: vehicle).

As for `OCCN1CCN(CCCN2c3ccccc3Sc3ccc(Cl)cc32)CC1` [Perphenazine] (compound 10 µM), the “phospho-S6 immunofluorescence (z-score)” value (co-treatment: GDC0941 450 nM) is -1.28, the “phospho-S6 immunofluorescence (z-score)” value (co-treatment: lapatinib 1 uM) is -5.07 and the “phospho-S6 immunofluorescence (z-score)” value (co-treatment: vehicle) amounted to 0.82.

For `c1ccc(NCc2ccc(CNc3ccccn3)cc2)nc1` (compound 10 µM), the “phospho-S6 immunofluorescence (z-score)” value by setting is: (co-treatment: GDC0941 450 nM) 0.88; (co-treatment: lapatinib 1 uM) -0.48; (co-treatment: vehicle) 0.72.

For the compound `COc1cccc(-c2c(C)n(Cc3c(F)cccc3C(F)(F)F)c(=O)n(C[C@H](NCCCC(=O)O)c3ccccc3)c2=O)c1F` [Elagolix] (compound 10 µM), the “phospho-S6 immunofluorescence (z-score)” value is, setting by setting: (co-treatment: GDC0941 450 nM) 0.62; (co-treatment: lapatinib 1 uM) -0.03; (co-treatment: vehicle) 0.51.

As to `C[C@]12CCC(=O)C=C1CC[C@@H]1[C@@H]2[C@@H](O)C[C@@]2(C)[C@H]1CC[C@]2(O)C(=O)CO` [Hydrocortisone] (compound 10 µM), the “phospho-S6 immunofluorescence (z-score)” value runs as follows: (co-treatment: GDC0941 450 nM) -4.8; (co-treatment: lapatinib 1 uM) -4.13; (co-treatment: vehicle) -2.96.

Regarding `COc1cc(C(=O)N(CCCc2ccccc2)Cc2ccc(CC(=O)O)cc2)cc(OC)c1C` (compound 10 µM), the “phospho-S6 immunofluorescence (z-score)” value was -0.21 (co-treatment: GDC0941 450 nM), 0.49 (co-treatment: lapatinib 1 uM) and -0.17 (co-treatment: vehicle).

In the case of `C[N+]1(C)CCC(=C(c2ccccc2)c2ccccc2)CC1` [Diphenmanil (methylsulfate)] (compound 10 µM), the “phospho-S6 immunofluorescence (z-score)” value (co-treatment: GDC0941 450 nM) was 0.46, the “phospho-S6 immunofluorescence (z-score)” value (co-treatment: lapatinib 1 uM) stood at 0.06 and the “phospho-S6 immunofluorescence (z-score)” value (co-treatment: vehicle) was 0.8.

On to `CN1CCC(=C2c3ccccc3C=Cc3ccccc32)CC1` [Cyproheptadine (hydrochloride sesquihydrate)] (compound 10 µM), for which the “phospho-S6 immunofluorescence (z-score)” value is 0.49 (co-treatment: GDC0941 450 nM), -0.96 (co-treatment: lapatinib 1 uM) and -0.87 (co-treatment: vehicle).

Take `C[C@]12C=CC(=O)C=C1CC[C@H]1[C@@H]3C[C@@H](O)[C@](O)(C(=O)CO)[C@@]3(C)C[C@H](O)[C@@]12F` [Triamcinolone] (compound 10 µM): the “phospho-S6 immunofluorescence (z-score)” value reads like this: (co-treatment: GDC0941 450 nM) 0.04; (co-treatment: lapatinib 1 uM) 0.82; (co-treatment: vehicle) 0.94.

Regarding `Cc1c(C(=O)NN2CCCCC2)nn(-c2ccc(Cl)cc2Cl)c1-c1ccc(Cl)cc1` [Rimonabant (Hydrochloride)] (compound 10 µM), the “phospho-S6 immunofluorescence (z-score)” value runs as follows: (co-treatment: GDC0941 450 nM) -3.49; (co-treatment: lapatinib 1 uM) -4.25; (co-treatment: vehicle) -5.97.

For `CNC(=C[N+](=O)[O-])NCCSCc1ccc(CN(C)C)o1` [Ranitidine (hydrochloride)] (compound 10 µM), the “phospho-S6 immunofluorescence (z-score)” value was found to be 0.47 (co-treatment: GDC0941 450 nM), 0.54 (co-treatment: lapatinib 1 uM) and 0.29 (co-treatment: vehicle).

For `C[C@]12C=CC(=O)C=C1CC[C@@H]1[C@@H]2C(=O)C[C@@]2(C)[C@H]1CC[C@]2(O)C(=O)CO` [Prednisone] (compound 10 µM), the “phospho-S6 immunofluorescence (z-score)” value (co-treatment: GDC0941 450 nM) was determined as 0.55, the “phospho-S6 immunofluorescence (z-score)” value (co-treatment: lapatinib 1 uM) is 1.24 and the “phospho-S6 immunofluorescence (z-score)” value (co-treatment: vehicle) turned out to be 0.94.

Consider `COCCCN1CCC(NC(=O)c2cc(Cl)c(N)c3c2OCC3)CC1` [Prucalopride (succinate)] (compound 10 µM), for which the “phospho-S6 immunofluorescence (z-score)” value (co-treatment: GDC0941 450 nM) is -1.08, the “phospho-S6 immunofluorescence (z-score)” value (co-treatment: lapatinib 1 uM) was -0.3 and the “phospho-S6 immunofluorescence (z-score)” value (co-treatment: vehicle) is -1.84.

Values taken from the supplement of paper PMC7411640.
